Luc counter = Counterscreen for Luciferase (Kinase-Glo TM) Inhibition | Luciferin 4-monooxygenase (Photuris pensylvanica), Q27757 | Kinase-Glo luciferase, ATP luminescence, 8 min | AID 1379, 2008 | Potency, µM (titrated, usually from 38.3 µM), most hits filed as inhibitors | actives 0.28% (n = 200,000); note: nearly all actives have a fitted effect of over 60% in size
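Luminescence was the read-out, taken after 8-minute incubation at ambient temperature. Luciferase turned over luciferin with 10 uM ATP in imidazole pH 7.2 buffer containing KCl, MgCl2, Tween 20 and BSA.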
RORgamma inh = qHTS for inhibitors of ROR gamma transcriptional activity; Drosophila S2 Gal4-RORgamma UAS-luciferase reporter, 20 h; Nuclear receptor ROR-gamma (Mus musculus), P51450; AID 2551, 2010; Potency, µM (titrated, usually from 53.6 µM), hits mostly inhibitors; actives 5.4% (n = 310,000); note: nearly all actives have a fitted effect of over 60% in size
Target sequence (P51450 whole entry, looked up, the tested form may be a part): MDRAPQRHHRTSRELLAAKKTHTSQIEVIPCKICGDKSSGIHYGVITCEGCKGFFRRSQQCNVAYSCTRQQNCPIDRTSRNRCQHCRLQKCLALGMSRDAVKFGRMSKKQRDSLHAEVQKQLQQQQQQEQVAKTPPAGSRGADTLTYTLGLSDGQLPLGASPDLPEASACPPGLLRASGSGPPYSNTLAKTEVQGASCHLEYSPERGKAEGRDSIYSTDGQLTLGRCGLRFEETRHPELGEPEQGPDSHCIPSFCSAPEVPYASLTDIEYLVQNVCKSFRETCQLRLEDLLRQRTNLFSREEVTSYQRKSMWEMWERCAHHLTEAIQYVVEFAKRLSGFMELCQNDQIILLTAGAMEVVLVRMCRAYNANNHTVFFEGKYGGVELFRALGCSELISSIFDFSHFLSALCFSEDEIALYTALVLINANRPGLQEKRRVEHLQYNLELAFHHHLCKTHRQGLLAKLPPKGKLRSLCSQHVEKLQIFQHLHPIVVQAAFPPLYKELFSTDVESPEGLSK
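Schneider cells (Drosophila), stable Gal4 DBD–ROR gamma + UAS-luc; 1 hr cmpd preincubation; Cu2+ induction 700 uM final; 20 hr ambient; luminescence.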
VP16 counter = VP16 counterscreen qHTS for inhibitors of ROR gamma transcriptional activity | Drosophila S2 Gal4-VP16 UAS-luciferase, luminescence, 20 h | Potency, µM (doses to about 53.6 µM), actives largely listed as inhibitors | actives 3.5% (n = 310,000) | AID 2546, 2010;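 note: Gal4-VP16 expression switched on by copper sulfate through the metallothionein promoter; nearly all actives have a fitted effect of over 50% in size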
Hits are given with their value; i = inactive; ? = inconclusive; nt = not tested or not shown; [ ] = another dose, or the depositor's remark. Sampled rows, rich in hits. Any-hit rate of the full collection: about 6.2%. Calls come from the whole dose curve; as a rule, active = well fitted curve in the direction sought with a large enough effect; inconclusive = small, poorly fitted or top-dose-only effect, or another doubt; inactive = no such curve, though single readings can be large; an effect the other way counts as inactive or inconclusive.

SMILES	Luc counter	RORgamma inh	VP16 counter
O=C(NNC(=O)c1ccc([N+](=O)[O-])cc1C(=O)O)c1ccncc1	nt	i	i
CCOC(=O)NC(=O)/C(C=Nc1ccc(Cl)c(Cl)c1Cl)=C(\C)O	i	i	i
COc1ccc(NC(=S)NC(=O)Cc2ccccc2)c(OC)c1	nt	14µM	11µM
Cc1ccc2nc(N(CCCN(C)C)C(=O)c3ccc(S(=O)(=O)N4CCCCCC4)cc3)sc2c1	nt	11µM	?
COCC(=O)N1CCC2(CCN(Cc3ccncc3)CC2)CC1	i	i	i
COc1ccc(-c2nc3cnc(Nc4cccc(OC)c4)nc3n(C)c2=O)cc1	nt	i	?
CCN(C(=O)Cn1nc(C)n2c(cc3cc(C)ccc32)c1=O)c1ccccc1	nt	i	i
CCCCCCCc1c(C#N)c(N)[nH]c(=S)c1C#N	nt	8.9µM	i
FC(F)(F)c1cc(Oc2ccccc2)ncc1-c1nnc(-c2ccccc2Cl)o1	nt	i	i
CC1=CCC2C(=O)N(C(C)c3ccccc3)C(=O)C2C1 (stereo not drawn)	i	i	i
Cc1cccn2cc(CCNC(=O)c3ccc(Br)o3)nc12	i	?	i
CCC(Sc1ccccn1)C(=O)Nc1nnc(C)s1 (stereo not drawn)	i	10µM	i
O=C(NNC(=S)Nc1ccc(Cl)cc1Cl)c1ccncc1	i	?	11µM
CCOC(=O)Cn1c(C(F)(F)F)nc2nc(Cl)c(Cl)nc21	i[7.66 µM]	nt	nt
CCCOc1ccc(C2c3c(oc4ccccc4c3=O)C(=O)N2CCCN2CCOCC2)cc1 (stereo not drawn)	i	i	i
CC(C)(C)c1cc(C(C)(C)C)cc(S(=O)(=O)CCc2ccccn2)c1	i	11.2µM	i
C=C(C)CNC(=S)N=Nc1c(O)[nH]c2ccc([N+](=O)[O-])cc12	i	2.5µM	13µM
O=C(Nc1cccc(Cl)c1)Nc1cccc(C(=O)O)c1	nt	i	i
O=C(CN1C(=O)c2ccccc2S1(=O)=O)NCc1ccco1	i	i	i
COc1cccc(Cn2c(=O)c(CCc3ccccc3)nc3cnc(N4CCNCC4)nc32)c1	nt	i	i
COCCNC(=S)N1CCC(Cc2ccccc2)CC1	i	i	i
CCC(=O)Nc1cccc(NC(=S)NC(=O)c2cc3ccccc3o2)c1	i	i	i
CCOC(=O)/C=C/C(=O)Nc1ccc(S(=O)(=O)Nc2c(C)cc(C)cc2C)cc1	i	i	i
CCOc1ccc(CCN2CN(C3CCCCC3)CNC2=S)cc1OCC	nt	2.82µM	8.91µM
Cc1cc(C(=O)N/N=C/c2ccc(C)o2)c2ccccc2n1	i	?	?
SMILES	Luc counter	RORgamma inh	VP16 counter
C[C@@H]1c2ccccc2CN1CC1=NCCN1	i	i	i
Cn1c(NCc2ccccc2O)nc2ccccc21	i	i	i
Cc1ccc(C(=O)Nc2ccc(CC(=O)O)cc2)o1	i	i	i
O=C(Nc1c(O)c2ccccc2[nH]c1=O)c1ccco1	nt	i	i
CC(=C/c1ccccc1)/C=N/n1c(-c2ccco2)n[nH]c1=S	i	i	i
CCCCNC(=S)NC(=O)c1ccccc1Br	i	7.9µM	11µM
O=S(=O)(Nc1ccccc1O)c1cccc2cccnc12	i	i	i
CCC1Oc2ccc(C)cc2N(CC(=O)N(Cc2cccnc2)Cc2ccc(C)o2)C1=O (stereo not drawn)	i	14µM	?
COCCn1nnnc1SCC(=O)c1ccccc1	i	i	i
FC(F)(F)c1cc(-c2ccccc2)nc(-n2cc(Cl)cn2)n1	i	i	i
COC(=O)[C@@H]1CC[C@H](C)[C@@H](c2ccc(C)cc2)N1C(=O)c1ccc(/C=N\O[C@@H](C)CN2CCCCc3nc(C)c(C)cc32)cc1	nt	i[10 µM]	i[10 µM]
CCN(CC)CCOC(=O)c1ccc(Cl)cc1Cl	i	i	?
Nc1nc(SCC(=O)O)[nH]c(=O)c1N	i[7.66 µM]	nt	nt
O=[N+]([O-])c1cc(Br)c(O)c(/C=N/Nc2nnnn2-c2cccc3ccccc23)c1	i	3.2µM	6.3µM
CCOC(=O)N1CCN(c2ncnc3c2[nH]c2ccc(F)cc23)CC1	i	?	7.08µM
O=C(Nc1ncc([N+](=O)[O-])s1)c1cccs1	nt	?	10µM
COc1cnc(-c2ccccn2)nc1Oc1ccccc1	i	11.2µM	?
CCOc1cc(/C=N/NC(N)=O)ccc1OCC(=O)Nc1ccc(C)c(C)c1	i	i	i
CC(C)(C)OC(=O)C(Cc1ccc(OC(C)(C)C)cc1)NC(=O)CNC(=O)OCc1ccccc1 (stereo not drawn)	i	?	?
CCOCCCNC(=O)C(NC(=O)c1ccc2c(c1)OCO2)c1ccc(Cl)cc1 (stereo not drawn)	i	i	i
COc1cc(/C=C/C(=O)O)ccc1O	i	i	i
COc1ccccc1C1c2ccc3ccccc3c2Oc2ncn(CCN(C)C)c(=N)c21 (stereo not drawn)	nt	10µM	i
Cc1ccnc(NC(=O)/C=C/c2cccs2)c1	i	8.9µM	13µM
Cc1ccc(C=C2C(=O)c3ccccc3C2=O)o1	11.2µM	i	i
N#Cc1cccc(-c2nc3cnc(N4CCOCC4)nc3n(C[C@H]3CCCO3)c2=O)c1	nt	i	i
S=C(NCCc1ccccc1)Nc1ccc(N2CCCCC2)cc1	nt	7.9µM	?

Screens as filed in PubChem BioAssay.
